aSyn 5UTR act: Activators via SNCA 5'UTR binding, MLPCN | AID 1814 | actives 7.1% (n = 300,000) | activity score, % (tested at 7.5 µM), hits read low | alpha-synuclein 5'UTR reporter, activators screen; in the data active means activity score below about -60%
Large screens that a line does not name were inactive. Only a sample is shown.

O=C(CSc1nnc(-c2cccc(Cl)c2)o1)Nc1ccc2c(c1)OCCO2	aSyn 5UTR act -180.3
COc1cnn(-c2ccc(Br)cc2)c(=O)c1SCc1ccccc1	aSyn 5UTR act -71
N#CCc1ccc(C(=O)c2ccccc2)s1	aSyn 5UTR act -69.6
COc1ccc(-c2cc3ccccc3oc2=O)cc1NC(=O)c1ccc([N+](=O)[O-])o1	aSyn 5UTR act -240
c1c2c(cc3sc(N4CCOCC4)nc13)OCCO2	none
CCOC(=O)c1ccc2c(c1)nc(-c1ccccn1)n2CC	aSyn 5UTR act -134
O=C(CCCN1C(=O)S/C(=C\C=C\c2ccccc2)C1=O)Nc1ccc(O)cc1	aSyn 5UTR act -125.8
O=C(N/N=C/c1ccc(O)cc1)Nc1cccc2nsnc12	aSyn 5UTR act -72.8
O=[N+]([O-])c1cccc2ccc(/C=C/c3ccc(Cl)cc3)nc12	aSyn 5UTR act -149
C/C(=N/OCC(=O)Nc1ccccc1)c1cccs1	aSyn 5UTR act -131
COC(=O)C(=Cc1ccc(OCc2ccc([N+](=O)[O-])cc2)c(OC)c1)C(=O)OC	aSyn 5UTR act -259
CC[n+]1c(/C=C/c2ccc(OC)c(OC)c2)ccc2ccccc21	aSyn 5UTR act -117
O=C(Nc1ccccc1)c1ccc(C(=O)Nc2ccccc2)nc1	aSyn 5UTR act -182.0
COc1ccc2nc(NC(=O)C34CC5CC(CC(NC(C)=O)(C5)C3)C4)sc2c1	aSyn 5UTR act -94.4
O=C(Nc1nc2ccccc2[nH]1)c1cccc([N+](=O)[O-])c1	aSyn 5UTR act -250
O=C(C1=NNCC1c1ccccc1)C1OC1c1ccccc1 (stereo not given)	aSyn 5UTR act -83.5
O=C(Oc1ccc(F)cc1C(=O)/C=C/c1cccs1)c1cccc([N+](=O)[O-])c1	aSyn 5UTR act -87
Cc1ccc(NC(=O)C(=O)c2ccc(C)cc2)cc1	aSyn 5UTR act -207.8
CCOC(=O)c1sc(NC(=O)c2cccc(S(=O)(=O)N3c4ccccc4CC3C)c2)cc1C (stereo not given)	none
COc1ccc(Cl)cc1C(=O)Nc1nc2ccccc2[nH]1	none
CN(C)CCCN(C(=O)C1=COCCO1)c1nc2ccc(Br)cc2s1	aSyn 5UTR act -63.4
COCCNC(=S)N/N=C(\C)c1ccccc1O	aSyn 5UTR act -161.4
O=C1Nc2cc(Cl)c(Cl)cc2N(O)N1c1ccc(Cl)cc1	aSyn 5UTR act -149
CCNC(=O)COC(=O)c1ccc(-c2nc3ccccc3s2)s1	aSyn 5UTR act -67.2
[O-][n+]1onc2c1CCc1nnccc1-2	aSyn 5UTR act -85.5
O=C(NCc1ccco1)/C(=C/c1ccc(C(F)(F)F)cc1)c1nc2ccccc2[nH]1	aSyn 5UTR act -94
Clc1ccc(Nc2nc(-c3cccnc3)cs2)cc1	aSyn 5UTR act -145.9
Cc1ccc(OCc2nc(-c3cccnc3)no2)cc1C	aSyn 5UTR act -124.9
COC(=O)c1oc2ccc(OC)cc2c1N	aSyn 5UTR act -76.1
COc1ccc(-c2csc(=Nc3ccccc3)n2CCO)cc1	aSyn 5UTR act -100.0
O=C1OC2(CCCCC2)OC(=O)C1=CNc1ccc2c(c1)OCO2	aSyn 5UTR act -83.3
COc1ccc(-n2nc3c(c2NC(=O)COc2ccccc2)CS(=O)(=O)C3)cc1	aSyn 5UTR act -75.9
NC(=O)c1cc(Cc2ccccc2)sc1NC(=O)c1ccco1	aSyn 5UTR act -214.9
O=C(OCCN1CCOCC1)c1ccc2c(c1)OCCO2	aSyn 5UTR act -94
Cc1ccc(Nc2cc(C)nc(-c3ccccc3O)n2)cc1	aSyn 5UTR act -116
O=C(NNC(=S)Nc1ccc(F)cc1F)c1ccco1	aSyn 5UTR act -109
CCN1C(=O)/C(=C/C=C2\C=CN(CC)c3ccccc32)SC1=S	aSyn 5UTR act -80
O=C(Nc1nc2c(F)cccc2s1)c1ccco1	aSyn 5UTR act -121
CN(c1ccc(O)cc1)S(=O)(=O)c1ccc2ccccc2c1	aSyn 5UTR act -111
COc1cccc(-c2nc3n(n2)C(c2ccc4c(c2)OCO4)C(C(N)=O)=C(C)N3)c1 (stereo not given)	aSyn 5UTR act -111
N#Cc1c(N)nc(N)nc1Nc1ccc(Br)cc1	aSyn 5UTR act -63.9
COc1ccc(-n2c(C)nn(CCOc3ccccc3)c2=O)cc1	aSyn 5UTR act -90
c1ccc2sc(Nc3nc4cc5c(cc4s3)OCO5)nc2c1	aSyn 5UTR act -264.1
Cc1csc2nc(CSc3ccc(Cl)cc3)cn12	aSyn 5UTR act -103
Cc1ccc(-c2nc(N/N=C/c3cccnc3)c3ccccc3n2)cc1	aSyn 5UTR act -258
CC(C)n1c(CN(C)Cc2ccccc2)nc2c1c(=O)n(C)c(=O)n2C	none
Cc1cc(C2=NNC(=NCCc3ccccc3)SC2)c(C)n1CC1CCCO1 (stereo not given)	aSyn 5UTR act -147
O=C(COc1ccccc1)Nc1ccc2c(c1)nc1n2CCOC1	aSyn 5UTR act -85.1
CC1=C([N+](=O)[O-])C(c2cccc(Br)c2)C2=C(N1)c1ccccc1C2=O (stereo not given)	none
CCc1ccc(NC(=O)C(=O)NCC2CCCO2)cc1 (stereo not given)	aSyn 5UTR act -136.7
CCOc1ccc2nc(NC(=O)CSc3ccccc3)sc2c1	aSyn 5UTR act -69
COc1ccccc1/C=C/C=N/NC(=O)c1ccco1	aSyn 5UTR act -111.6
COc1ccccc1-c1cc(C(=O)NCCc2ccccc2)no1	aSyn 5UTR act -114.3
COc1cc(/C=N/N2CCOCC2)ccc1OCc1ccccc1	aSyn 5UTR act -107.4
COc1cccc(CNC(=O)CN2C(=O)CSc3ccc(S(=O)(=O)N4CCCCC4)cc32)c1	aSyn 5UTR act -159.9
CCC(C)c1ccc(NC(=S)NN2CCOCC2)cc1 (stereo not given)	aSyn 5UTR act -99.3
COc1cccc(CSc2nc3ccccc3[nH]2)c1	aSyn 5UTR act -144.3
O=C(NC1CC1)c1ccc(-c2nc3ccccc3s2)s1	none
Cc1ccc(NC(=S)N2CCCC2)cc1	aSyn 5UTR act -63.7
CCn1nnc(NC(=O)c2ccc(C(C)(C)C)cc2)n1	aSyn 5UTR act -112
O=C(NC(=S)Nc1cccc([N+](=O)[O-])c1)c1ccco1	aSyn 5UTR act -113
Cn1c(-c2ccccc2)cnc1SCC(=O)N1CCCCC1	none
COc1ccc(/C=C/C(=O)NC(=S)NNC(=O)c2cnccn2)cc1	none
O=C(COc1ccccc1O)Nc1ccccc1Cl	aSyn 5UTR act -98.8
Cc1cccc(NC(=O)c2cccc(NC(=O)Cc3cccs3)c2)c1	aSyn 5UTR act -88
CC(/C=C1\SC(=O)N(CCCC(=O)O)C1=O)=C\c1ccccc1	none
CCc1ccc2oc(-c3cc(N)ccc3Cl)nc2c1	aSyn 5UTR act -63
CCC(C)c1ccc(NC(=O)c2cccnc2)cc1 (stereo not given)	aSyn 5UTR act -269
C/C(=N\NC(=O)CC(C)C)c1ccc(N2CCCCC2)cc1	aSyn 5UTR act -62
CCCNC(=O)Cn1nc([N+](=O)[O-])c([N+](=O)[O-])c1C	aSyn 5UTR act -77
O=C(O)c1ccc(N/N=C/c2ccnc3ccccc23)cc1	aSyn 5UTR act -119
CCn1c(O)c(N=Nc2ccc3ccccc3n2)c2ccccc21	aSyn 5UTR act -143
Cc1ccc(-c2cc(-c3ccccc3)nc(Cl)n2)cc1	aSyn 5UTR act -72
N/C(=N\OC(=O)c1ccco1)c1ccc(Br)cc1	aSyn 5UTR act -200
Cc1nc(Nc2ccccc2)sc1C(=O)Nc1ccccc1	aSyn 5UTR act -102
COc1ccc(NC(=O)c2ccccn2)cc1	none
CC(=O)c1ccc(NC(=O)CSc2nccn2CCc2ccccc2)cc1	aSyn 5UTR act -128.2
N/C(=N\OC(=O)c1ccc2ccccc2c1)c1ccc(Br)cc1	aSyn 5UTR act -103.3
CCCCNC(=O)C1CC(c2cccc([N+](=O)[O-])c2)=NO1 (stereo not given)	aSyn 5UTR act -171
CC(=O)c1cc(C#N)c(SCc2ccccn2)nc1C	aSyn 5UTR act -114
N#C/C(=C\c1ccc(F)cc1)c1nc(-c2ccco2)cs1	aSyn 5UTR act -167
CC1CCCC(C)N1C(=O)CSc1nnc(-c2cccs2)o1 (stereo not given)	aSyn 5UTR act -82
CCCCCCn1c(SCCC)nc2c1c(=O)[nH]c(=O)n2C	none
Clc1ncnc2c1oc1ccccc12	aSyn 5UTR act -61.9
